VACV mCherry inh: qHTS for Stage-Specific Inhibitors of Vaccinia Orthopoxvirus: mCherry Reporter Primary qHTS | Vaccinia virus mCherry reporter infection, fluorescence | Potency, µM (titrated, usually from 36.5 µM), for the others: top-dose activity change, negative = inhibition, most hits filed as inhibitors | hit rate 0.63% among 310,000; calls by dose curve; tested in A549 cells; also: potency is read from the fitted curve at half-maximal effect; nearly all actives have a fitted effect of over 35% in size
Marburg entry inh: qHTS for inhibitors of binding or entry into cells for Marburg Virus; Potency, µM (top dose mostly 37.8 µM), inactives show top-dose activity change, negative = inhibition, actives largely listed as inhibitors; AID 540276, 2011; hit rate 1.8% among 300,000; Marburg virus pseudotyped entry inhibition, cell reporter; calls by dose curve; tested in HEK293 cells; also: potency is read from the fitted curve at half-maximal effect
HCMV inh: qHTS Assay for inhibitors of the human cytomegalovirus (HCMV). activity change, negative = inhibition, % at 57.5 µM. AID 1259415, 2018. hit rate 4.5% among 410,000. HFF cells, HCMV-luciferase reporter, 72 h; stronger effect = lower value; in the data active = activity change below about -60%; inconclusive = no clear call, values can overlap the other calls; inactive = above about -39%
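After 16 h attachment at 37C, HFF cells received test compound and HCMV-luciferase (1 PFU/cell); reporter luminescence read 72 h later, data normalized against buffer-only and known inhibitor Salinomycin.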
FMDV inh: High Throughput Screening for Foot and Mouth Disease Virus Antivirals. Potency, µM (titrated, usually from 57.9 µM), for inactives: at the top dose activity change, negative = inhibition, usual class: inhibitors. AID 1159524, 2015. FMDV antiviral cell-based qHTS. hit rate 1.2% among 410,000; calls by dose curve; tested in HEK293T cells; also: read-out not given here; potency is read from the fitted curve at half-maximal effect; nearly all actives have a fitted effect of over 45% in size
LASV entry inh: qHTS for Inhibitors of binding or entry into cells for Lassa Virus; Lassa virus pseudotype entry inhibition, cell reporter; Potency, µM (series often up to 37.9 µM), for the others: top-dose activity change, negative = inhibition, actives largely listed as inhibitors; hit rate 1.2% among 300,000; AID 540256, 2011; calls by dose curve; tested in HEK293 cells; also: potency is read from the fitted curve at half-maximal effect; nearly all actives have a fitted effect of over 50% in size
VACV Venus inh: qHTS for Stage-Specific Inhibitors of Vaccinia Orthopoxvirus: Venus Reporter Primary qHTS; Vaccinia virus Venus reporter expression, fluorescence; Potency, µM (doses to about 36.5 µM), for the others: at the top dose activity change, negative = inhibition, usual class: inhibitors; hit rate 0.46% among 330,000; AID 720580, 2013; calls by dose curve; tested in A549 cells; also: potency is read from the fitted curve at half-maximal effect; nearly all actives have a fitted effect of over 30% in size
* hit, by the source's call; i = inactive; ? = inconclusive; . = no result given; ! = a repeat was not active; [ ] = remark or other dose. Rows were chosen to be rich in hits. Some 6.5% of all compounds tested hit in one or more screens of this group. % is scaled to controls: 0 for no effect and ±100 for the full control effect.

SMILES	VACV mCherry inh	Marburg entry inh	HCMV inh	FMDV inh	LASV entry inh	VACV Venus inh
N#Cc1ccc(S(=O)(=O)N2CCN(c3nc(-c4cccs4)nc4ccccc34)CC2)cc1	-20.8%	.	.	.	.	-15.2%
COc1ccc(NC(=O)C2CCCN2S(=O)(=O)c2ccc3c(c2)CCCC(=O)N3)cc1Cl (centres undefined)	-13.3%	.	-23.0	?	-6.3%[46.1 µM]	-15.1%
CCOc1ccc(-c2cc(C(=O)N3CCC(C)CC3)c3ccccc3n2)cc1	-4.8%	16.2%	26.9	21.2%	29.9%	-8.8%
O=C(OCc1cc(=O)n2nc(C3CCCCC3)sc2n1)c1ccccc1Cl	9.9%	.	5.2	36.4%	4.8%[46.1 µM]	13.4%
CCS(=O)(=O)CCSc1nc(C)cc(C)c1C#N	-13.0%	-28.3%	-27.4	.	?	-11.4%
O=C(C[n+]1csc2ccccc21)c1ccccc1	-6.3%	.	.	.	.	-13.1%
CCCN(CCC)c1nc(N)nc(C#N)n1	14.3%	.	.	.	.	-6.1%
COc1ccc(CN2CCCC(Cn3cc(C(=O)N4CCCC4)nn3)C2)c(O)c1 (centres undefined)	-9.6%	.	.	-11.9%	.	-9.5%
COc1ccccc1NC(=O)Cn1c(C)cc(=O)c2cccc(OC)c21	?	?	-10.3	7.08µM*	-19.2%	?
CCC(=O)Nc1ccc(C=C(C(C)=O)C(C)=O)cc1	.	.	79.9	20µM*	.	.
COC(=O)c1ccc(CSc2nnc(-c3ccncc3)o2)cc1	i	14.2%[46.1 µM]	-67.7*	7.4%	?	-22.1%
COCC(=O)N1CCC2(CC1)CN(c1ccc(-c3ccccc3)cc1)C2	.	.	.	-28.5%	.	.
COc1cccc(N2CCN(Cc3nc4scc(-c5ccccc5)c4c(=O)[nH]3)CC2)c1	?	?	-61.5*	?	?	?
Cc1ccc(NC(=O)C23CCC(C)(C(=O)[C@H]2Br)C3(C)C)cc1 (some centres undefined)	.	.	-62.0*	-20.8%	.	.
COc1ccc2oc(=O)cc(CN3CCN(C(=O)c4ccccc4)CC3)c2c1	-3.9%	9.6%[46.1 µM]	8.1	-27.1%	-1.0%[46.1 µM]	-5.9%
Cc1ccc(NC(=O)c2c(NC(=O)c3ccco3)sc3c2CCC(C(C)(C)C)C3)c(C)c1 (centres undefined)	i	-3.9%[46.1 µM]	-12.3	-5.7%	4.4%[46.1 µM]	-5.9%
O=c1cc(O)c2sc(Nc3ccc(F)c(Cl)c3)nc2[nH]1	3.8%	-1.0%[46.1 µM]	-101.4*	15.0%	-0.1%	13.0%
COc1ccc(N(C)C(=O)C2CCN(S(=O)(=O)c3cccc4nonc34)CC2)c(OC)c1	-19.8%	?	-60.7*	-25.3%	?	-4.0%
COc1ccccc1Sc1nc(-c2ccccn2)ncc1OC	5.01µM*	?	?	-10.7%	?	-29.4%
O=C(c1cccc(F)c1)N1CCC2(CCN(Cc3cc(C(F)(F)F)cc(C(F)(F)F)c3)CC2)CC1	.	.	.	-14.8%	.	.
CC12CCC(=O)C=C1CCC1C2C(O)CC2(C)C1CCC21OCC1=O (centres undefined)	i	?	-91.9*	-5.3%	9.7%[46.1 µM]	-6.0%
O=C(CCCN1C(=O)/C(=C/c2ccccc2Cl)SC1=S)Nc1cccnc1	.	.	?	-6.4%	.	.
Cc1cc(=O)oc(C)c1C(=O)Nc1ccc2nsnc2c1	.	23.5%	32.5	25.1µM*	6.2%	?
C=CCN1C(=O)/C(=C/c2ccc(OC(C)=O)c(OCC)c2[N+](=O)[O-])SC1=S	i	?	-98.7*	?	?	76.6%
CCNc1oc(-c2ccc(COc3ccc(Cl)cc3)o2)nc1C#N	-10.5%	7.8%[46.1 µM]	-23.1	?	-1.5%[46.1 µM]	-15.3%
SMILES	VACV mCherry inh	Marburg entry inh	HCMV inh	FMDV inh	LASV entry inh	VACV Venus inh
COc1ccc(-c2nc3c(c4c2C[C@H](c2ccccc2)OC4)CN(C(=O)NCc2ccco2)CC3)c(C)c1	.	-28.5%[14.2 µM]	.	.	-14.5%[14.3 µM]	.
Cc1ccc(C2=NN(CCC(=O)NCCc3cccc(C)c3)C(=O)CC2)cc1	-6.5%	.	-19.7	-21.8%	-29.8%[46.1 µM]	-11.4%
CN(C)c1ccc(/C=C/c2c(F)cnc3ccccc23)cc1	6.9%	.	.	.	.	-14.1%
O=C(Nc1ccncc1)c1cc(S(=O)(=O)N2CCCC2)ccc1Cl	.	.	21.2	?	.	.
O=c1cc(N2CCCCC2)c(-c2ccccc2)nn1Cc1c(Cl)cccc1Cl	?	?	?	?	12.6µM*	?
CCCc1nnc(NC(=O)CCC(=O)N2CCN(Cc3ccc(OC)c(F)c3)CC2)s1	.	.	-76.2*	?	.	.
O=C(Nc1ccccc1)c1cccc(N2C(=O)C3C4C=CC(C5CC45)C3C2=O)c1 (centres undefined)	-8.2%	?	-23.6	-23.4%	?	-19.8%
CCSc1nnc(NC(=O)C2CCN(C(=O)c3ccco3)CC2)s1	-3.4%	.	.	.	.	-14.4%
COc1ccccc1-n1c(=O)oc2ccc(Cl)cc2c1=O	.	?	-95.3*	0.0%	?	12.6µM*
COc1ccc(-c2noc3ccccc23)cc1	.	.	3.6	.	.	.
OCc1cc(C(O)CNCCCCCCOCCCCc2ccccc2)ccc1O (centres undefined)	?	11.2µM*!	-60.1*	-18.2%	?	-20.3%
CCCCCCC(=O)Nc1ccc(Cl)cn1	.	15.6%	-15.3	50.0%	1.3%	.
COc1ccc(/C=C2/SC(=S)N(CCC(=O)O)C2=O)cc1	-12.3%	-30.0%	-32.1	?	51.1%[14.3 µM]	-8.3%
Cc1cc2ccccn2c1C(=O)c1ccc([N+](=O)[O-])o1	?	?	-66.1*	?	?	?
CCCCOc1ccc(CN2CCCCC2)cc1	-11.3%	?	-11.6	.	11.1%	-3.8%
O=C1CCC(C(=O)OCC(=O)c2ccccc2)N1 (centres undefined)	-8.2%	?	34.3	15.6%	25.3%	-0.1%
O=C(Nc1ccc(Cl)c(C(F)(F)F)c1)NC1CC2CCCC(C1)N2Cc1ccccc1 (centres undefined)	?	8.91µM*	?	?	?	?
Cc1nc2ccccc2c2oc(C(=O)NCCCN3CCCC3=O)cc12	.	-16.6%	-14.4	-22.0%	-13.1%	.
Cc1c(C(=O)N/N=C/c2ccc(N(C)C)cc2)[nH]c2ccc(Cl)cc12	-16.3%	-23.3%	-76.4*	41.4%	?	-7.9%
COc1cccc(C(C)(O)c2nc(-c3cccc(C(=O)O)c3)cs2)c1 (centres undefined)	-12.4%	.	2.8	18.1%	.	3.1%
